# Source: PubChem
# Only some compounds are listed: those with a hit (about 12% of all), similar ones and a draw of the others.
# Pf growth 48h – P. falciparum growth inhibition at 48 hours (one generation); P. falciparum luciferase growth in erythrocytes, 48 h; Potency, µM (doses to about 28.7 µM), inactives show at the highest dose activity change, negative = inhibition, hits mostly inhibitors; actives 5.9% (n = 310,000); AID 504832; also: % is scaled to controls: 0 for no effect and ±100 for the full control effect
#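 A one-generation exposure of luciferase-tagged malaria parasites in RPMI 1640/Albumax erythrocyte culture, 37 C and 5% CO2. Inhibition is inferred from decreased luminescence after adding detection reagent.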
# NS1 inh – blocks influenza NS1 protein function | Potency, µM (titrated, usually from 46.1 µM), for the others: at the highest dose activity, positive = more growth | actives 0.4% (n = 270,000) | AID 2326; calls by dose curve; also: actives are rising curves; nearly all actives have a fitted effect of over 50% in size
#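 In this qHTS, NS1 from influenza A is expressed in budding yeast, where it slows growth. Cells are switched from glucose to 2% galactose medium (pH 6.0, -URA), treated with compound, and growth recovery is read at OD600.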
# HCV inh – inhibitors of hepatitis C virus infection; Potency, µM (titrated, usually from 41.8 µM), for inactives: top-dose activity change, negative = inhibition, most hits filed as inhibitors; actives 3.4% (n = 340,000); Huh7.5.1 HCVcc-Cre infection, luciferase reporter, 44 h; also: % is scaled to controls: 0 for no effect and ±100 for the full control effect
#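 Infectious HCVcc-Cre (~0.5 moi) was added to cells just after compound, with cells seeded 4 h earlier at 1,000 per well. Luciferase activity after 44 h culture reported infection; substrate was incubated 15 min at room temperature before reading.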
# Pf growth 96h – inhibits malaria parasite growth, 96 h | P. falciparum luciferase reporter growth, 96 h | actives 6.9% (n = 320,000) | AID 504834 | Potency, µM (highest dose often 28.7 µM), for inactives: at the highest dose activity change, negative = inhibition, actives largely listed as inhibitors; also: % is scaled to controls: 0 for no effect and ±100 for the full control effect
#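 Compounds incubated with erythrocytes infected by luciferase-expressing P. falciparum (2% hematocrit, 0.05% parasitemia final) for 96 hours, 37 C in 5% CO2. Growth inhibition scored as decreased luciferase luminescence.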
# SARS PLP yeast – inhibitors of SARS-CoV papain-like protease in yeast; Potency, µM (top dose mostly 32.9 µM), inactives show at the top dose activity, positive = growth rescue, hits mostly activators; actives 0.19% (n = 330,000); AID 485353; S. cerevisiae expressing SARS-CoV PLpro, growth rescue; calls by dose curve; also: 0% is about no effect; nearly all actives have a fitted effect of over 55% in size
# AMA1-RON2 inh – AMA1-RON2 (P. falciparum) interaction inhibition; AlphaScreen AMA1-biotinylated RON2 peptide binding; Potency, µM (titrated, usually from 58.2 µM), for the others: at the highest dose activity change, negative = inhibition, actives largely listed as inhibitors; actives 0.2% (n = 360,000); AID 720542;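 also: 0% = vehicle wells and -100% = peptide control; nearly all actives have a fitted effect of over 45% in size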
#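 AMA1 (3D7) with his tag at 25 nM final met compounds first, then biotinylated RON2 peptide at 25 nM; detection used donor plus acceptor beads, 10 µg/mL apiece, read by AlphaScreen after 30 min at room temperature.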
# Active calls of the source: *; ? = inconclusive; nt = no result shown; [ ] = remark or other dose. Unless noted, calls follow the shape of the dose curve; as a rule, active = well fitted curve in the direction sought with a large enough effect; inconclusive = small, poorly fitted or top-dose-only effect, or another doubt; inactive = no such curve, though single readings can be large; an effect the other way counts as inactive or inconclusive. Potency is read from the fitted curve at half-maximal effect.
SMILES,Pf growth 48h,NS1 inh,HCV inh,Pf growth 96h,SARS PLP yeast,AMA1-RON2 inh
CCCCCCSc1ccc([C@H]2N[C@@](CC(C)C)(C(=O)OC)[C@H]3C(=O)N(C)C(=O)[C@@H]23)cc1,?,nt,-8%,?,1%,-5%
Cn1c(=O)c2c(ncn2CC(O)CNc2ccc(F)cc2)n(C)c1=O (centres undefined),?,3%,-22%,-15%,0%,-6%
CCn1cc(S(=O)(=O)NCc2ccc3c(c2)OCO3)cn1,22%,-3%,16%,12µM*,-6%,6%
Cc1ccccc1NC(=O)NCc1ccccn1,nt,nt,7%,nt,nt,11%
CCN1C(=O)[C@H]2[C@@H](c3ccc(-c4ccc(Cl)c(Cl)c4)c(OC)c3)N3CCCC[C@@]3(C(=O)OC)[C@H]2C1=O,nt,nt,?,nt,-2%,-6%
CCN1CCN(Cc2ccc(NC(=O)c3cc(NC(=O)C(=O)c4c[nH]c5ccccc45)cc(OC)c3)cc2C(F)(F)F)CC1,0.37µM*,0%,-16%[8.37 µM],0.13µM*,1%,?
COc1cccc(OC)c1C(=O)Nc1ccncc1,nt,nt,-4%,nt,nt,6%
Cn1c(=O)c2c(nc(NCc3ccc4c(c3)OCO4)n2Cc2ccccc2F)n(C)c1=O,?,4%,?,6%,0%,-4%
CN(C)c1ccc(C(=C2C=CC(=[N+](C)C)C=C2)c2ccc(N(C)C)cc2)cc1,0.3µM*,nt,nt,0.19µM*,nt,nt
CCOC(=O)C(CN1CCCC1)c1ccccc1 (centres undefined),-30%,nt,16%,74%,-21%,5%
CC(C)CCNC(=O)C(c1ccncc1)N(Cc1cccs1)C(=O)Cn1nnc(-c2ccc(F)cc2)n1 (centres undefined),15µM*,-8%,?,62%,-10%,6%
C/C(=N/Nc1ccnc2cc(Cl)ccc12)c1ccc(O)cc1,0.33µM*,nt,?,0.29µM*,4%,0%
CCOc1ncccc1C(=O)Nc1cc(S(=O)(=O)N2CCCCC2)ccc1Cl,?,nt,14%,0.83µM*,2%,-16%
CS(=O)(=O)N(CC(=O)Nc1ccccc1Sc1ccccc1)c1cccc(Br)c1,13µM*,23%,?,?,?,-1%
O=CN(c1ccccc1)c1ccc2ccccc2c1,-1%,-8%,20%,103%,2%,-21%
Cc1ccc(C(=O)N2CCCC(Nc3ccc(F)cc3)C2)cc1C (centres undefined),?,-53%,7%,0%,8%,-3%
Cc1cc(C)c2cc(CN(Cc3cccnc3)C(=O)c3ccc(F)cc3)c(Cl)nc2c1,1.5µM*,-87%,-18%,?,-3%,0%
c1ccc2c(c1)CCc1ccccc1C2=C1CCNCC1,nt,nt,-23%,nt,nt,-14%
CCOC(=O)c1sc2ncn(/N=C/N(C)C)c(=O)c2c1C,51%,-3%,?,nt,1%,0%
Cc1ccccc1CNc1nnnn1C,5%,2%,17%,9%,0%,8%
CC1CN(C(=O)/C=C/c2ccc([N+](=O)[O-])s2)CC(C)O1 (centres undefined),?,nt,?,?,3%,-6%
COC(=O)c1ccc([C@@H]2C[C@H]3CN(Cc4cccnc4)C(=O)[C@]34CCCN24)cc1,?,3%,-6%,10µM*,0%,1%
COc1cc(NC(=O)c2cc3nc(C4CC4)cc(C(F)(F)F)n3n2)c(OC)cc1Cl,?,-1%,-7%,?,-10%,-5%
CCN1C(=O)c2ccccc2S(=O)c2ccc(C(=O)NCCN(CC(C)C)CC(C)C)cc21 (centres undefined),12µM*,-4%,-8%,76%,1%,-2%
FC(F)(F)c1nc2ccc(SSc3ccc4nc(C(F)(F)F)[nH]c4c3)cc2[nH]1,nt,-15%,nt,nt,nt,nt
SMILES,Pf growth 48h,NS1 inh,HCV inh,Pf growth 96h,SARS PLP yeast,AMA1-RON2 inh
Cc1cccc(N=CC=C2OC(C)(C)C(C)(C)O2)c1,?,-2%,-8%,15%,22%,4%
CCc1cccc(CC)c1NC(=S)NCc1nc2ccccc2[nH]1,-8%,-3%,23%,-5%,-2%,17%
CC(CC(=O)c1ccccc1)=NCC(O)CN=C(C)CC(=O)c1ccccc1 (centres undefined),nt,nt,nt,nt,nt,46%
Cc1cccc(NS(=O)(=O)c2ccc(C(=O)NCC(c3ccco3)N(C)C)cc2)c1C (centres undefined),0%,1%,-11%,11%,?,-14%
Cc1ccc(C(C(=O)NCC2CCCO2)N(C(=O)c2snc(C(N)=O)c2N)c2ccc3c(c2)OCCO3)cc1 (centres undefined),10µM*,6%,?,-4%,0%,?
O=C(CN(C(=O)Cn1nnc(-c2cccs2)n1)c1cnc2ccccc2c1)NCC1CCCO1 (centres undefined),?,-10%,-3%,15µM*,19%,-1%
CC(=O)Nc1ccc(S(=O)(=O)NCCC(=O)N2CCC(Cc3ccccc3)CC2)cc1,?,nt,-7%,5.2µM*,-3%,-15%
CC(C)CNS(=O)(=O)c1ccc(S(=O)(=O)N2CCCN(Cc3ccccc3)C2)cc1,12µM*,-1%,-6%,10%,1%,-3%
COc1ccc(C2CC(=O)N3CN(c4ccccc4F)CSC3=C2C#N)cc1OC (centres undefined),nt,-40%,14%,7%,1%,22%
COC(=O)c1cc(NC(=O)C(C)c2ccc(CC(C)C)cc2)ccc1O (centres undefined),?,2%,11µM*,?,0%,-3%
COc1ccccc1-n1c(C)nnc1SCC(=O)Nc1cccc(C(C)=O)c1,-22%,-1%,10%,16%,-2%,-4%
NCCNc1ccc([N+](=O)[O-])c(Sc2nc3ccccc3[nH]2)c1,?,28%,-4%,13µM*,2%,-13%
N#Cc1ccc(CSc2nnc(-c3cccc(S(=O)(=O)N4CCCCC4)c3)o2)cc1,13µM*,-27%,?,?,-4%,3%
CCCCOCCCNC(=O)C[C@@H]1C[C@@]2(C(=O)OC)CC(C)(C)CC=C2N(CCc2ccc(OC)c(OC)c2)C1=O,nt,nt,nt,nt,nt,-5%
CNC(=S)Nc1ccc(N2CCCC2)c(S(=O)(=O)Nc2ccc(OC)cc2)c1,nt,nt,-9%,nt,-5%,7%
CC(C(=O)Nc1cc([N+](=O)[O-])ccc1Cl)N1CCN(c2ccc(O)cc2)CC1 (centres undefined),-27%,20%,?,13µM*,?,-1%[2.32 µM]
CCN(CC)CC(O)COC(c1ccccc1)c1ccccc1 (centres undefined),?,-55%,-19%,?,-1%,-1%
CCCCC(=O)NC(c1ccc(OC)c(OC)c1)c1c(O)ccc2ccccc12 (centres undefined),?,18%,-13%,12µM*,1%,-10%
Cc1cc(C)c(C#N)c(SCC(=O)c2ccc(Cl)cc2Cl)n1,13µM*,-6%,?,10µM*,-9%,?
